# Assay outcomes deposited in PubChem by National Center for Advancing Translational Sciences (NCATS).
# Compounds with a hit are over-represented: about 2.4% of the library has one in this group of screens.
# TRHR ag: TRH receptor (human) agonism; P34981; TRHR cells, calcium flux fluo-8, FDSS agonist mode; activation, % at 2 µM; actives 0.18% (n = 360,000); AID 493084; in the data active means activation above about 30%; further: 0% is about no effect
#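 Read-out: compound-evoked intracellular calcium rise in TRHR cells, fluo-8 dye, kinetic FDSS fluorescence at 1 s/cycle following a 10-cycle baseline. Cells cultured overnight before dye loading (30 min–1.5 h, RT).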
# GLP1R inv ag: GLP-1 receptor (human) inverse agonism. P43220. HEK293 GLP-1R CRE-luciferase, luminescence, 24 h; GLP-1R form is constitutively active. Potency, µM (titrated, usually from 38.3 µM), for the others: top-dose activity change, negative = inhibition, usual class: inhibitors. actives 1.6% (n = 410,000). AID 624417; further: potency means the concentration at half of the fitted maximal effect; on the % scale 0 is the no-effect control and ±100 the full control effect; nearly all actives have a fitted effect of over 55% in size
#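 Cells are plated, allowed 12 hours at 37 deg C, then treated with compounds for 24 hr before luciferase detection reagent is added and luminescence is read after 12 min at room temperature. The HEK293 line carries constitutively active GLP-1R with a cAMP-responsive reporter.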
# GLP1R ag: agonists of human GLP-1 receptor; P43220; HEK293 GLP-1R CRE-luciferase, luminescence, 4-6 h; cells express a hypersensitive GLP-1R form; Potency, µM (top dose mostly 45.6 µM), without a hit: at the highest dose activation, actives largely listed as activators; actives 0.007% (n = 380,000); AID 624172; further: potency means the concentration at half of the fitted maximal effect; % of control where 0% means no effect
# PTHR1 agonist: activates the human parathyroid hormone receptor PTHR1 | Q03431 | HEK293 GP2 PTHR1 cells, GloSensor cAMP luminescence, 1 h | Potency, µM (titrated, usually from 115 µM), for the others: top-dose activation, actives largely listed as activators | actives 0.075% (n = 410,000) | AID 743266; further: potency means the concentration at half of the fitted maximal effect; nearly all actives have a fitted effect of over 55% in size
# Target sequence (Q03431 whole entry, looked up): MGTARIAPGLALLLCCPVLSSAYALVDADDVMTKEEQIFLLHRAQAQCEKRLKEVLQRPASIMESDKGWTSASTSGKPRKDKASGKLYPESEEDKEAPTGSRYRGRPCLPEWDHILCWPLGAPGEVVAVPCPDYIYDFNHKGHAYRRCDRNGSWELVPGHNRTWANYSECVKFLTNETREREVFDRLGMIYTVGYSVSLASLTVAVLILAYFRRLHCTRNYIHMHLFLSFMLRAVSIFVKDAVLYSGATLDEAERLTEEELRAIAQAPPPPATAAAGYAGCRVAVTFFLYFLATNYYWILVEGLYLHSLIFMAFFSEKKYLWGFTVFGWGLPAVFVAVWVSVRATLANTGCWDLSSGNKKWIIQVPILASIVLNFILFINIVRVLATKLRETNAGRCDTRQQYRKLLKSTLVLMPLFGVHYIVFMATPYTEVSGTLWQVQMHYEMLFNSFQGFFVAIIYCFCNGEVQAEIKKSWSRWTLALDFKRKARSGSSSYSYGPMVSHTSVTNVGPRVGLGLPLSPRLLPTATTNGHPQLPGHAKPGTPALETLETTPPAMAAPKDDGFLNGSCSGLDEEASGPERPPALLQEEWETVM
#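 HEK-293-derived GP2 cells expressing PTHR1 and a GloSensor cAMP reporter, 3,000/well, plated overnight, given luciferin plus IBMX (each 0.5 mM as added) for 1 h at 37 °C, then compound for 1 h at 37 °C. Luminescence was read after 15 min at room temperature.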
# TRHR PAM: allosteric enhancers of human TRH receptor | TRHR cells, fluo-8 calcium fluorescence, EC20 TRH enhancement | actives 0.66% (n = 360,000) | AID 493056 | enhancement, % at 2 µM | P34981; in the data active means enhancement above about 30%; further: 0% is about no effect
#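 Enhancer read-out: after compound pinning and an initial kinetic agonist-mode read, an EC20 of TRH (10 nM final) was injected and fluo-8 calcium signal (Ex 480/Em 530) followed at 1 s/cycle for 100 cycles in TRHR-expressing cells.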
# GLP1R cytotox: cytotoxicity in counter-screen for GLP-1R inverse agonists | actives 0.13% (n = 410,000) | HEK293 cAMP-luciferase reporter cells, luminescence, 24 h | AID 624418 | Potency, µM (series often up to 38.3 µM), without a hit: at the highest dose activity change, negative = inhibition, usual class: inhibitors;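 further: loss of luciferase light is scored as toxicity; potency means the concentration at half of the fitted maximal effect; on the % scale 0 is the no-effect control and ±100 the full control effect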
#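 A 23 nL compound transfer followed 12 hours of cell culture at 37 deg C; exposure then lasted 24 hr. Luciferase assay detection reagent was dispensed and plates read for luminescence after a 12 min room-temperature wait.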
# * hit, by the source's call; i = inactive; ? = inconclusive; . = not tested or not shown; [ ] = remark or other dose. Unless noted, the call rests on the fitted dose curve; in most records, active means well fitted curve in the direction sought with a large enough effect; inconclusive means small, poorly fitted or top-dose-only effect, or another doubt; inactive means no such curve, though single readings can be large; an effect the other way counts as inactive or inconclusive.
SMILES,TRHR ag,GLP1R inv ag,GLP1R ag,PTHR1 agonist,TRHR PAM,GLP1R cytotox
CC1(C)C([N+](=O)[O-])C(c2ccc(F)cc2)NC(c2ccc(F)cc2)C1[N+](=O)[O-] (configuration not stated),0,10µM*,-2%,-7%,1,25%
O=C(Cc1cccc2ccccc12)NNC(=O)c1ccc(Br)o1,-1,-8%,-6%,15%,-5,-1%
Cc1cccc(OCCCCn2c(C3CC(=O)N(c4ccc(C)cc4C)C3)nc3ccccc32)c1 (configuration not stated),1,13µM*,.,-30%,3,-27%
CC1CCc2c(sc(NC(=O)CCCOc3ccccc3)c2C(N)=O)C1 (configuration not stated),-1,13%,-2%,i,1,-3%
O=C(Nc1cccc(F)c1)c1cccnc1NCCc1ccccc1,1,10µM*,17%,-2%,-1,-4%
CCc1c(C)c2cc(Cl)c(O)c(CN(C)C)c2oc1=O,0,0%,-11%,-3%[57.5 µM],0,i
CCN1CCCC1CNC(=O)c1ccc(Sc2ccccc2Cl)c([N+](=O)[O-])c1 (configuration not stated),0,3.2µM*,7%,i,-9,-28%
CCC(Oc1ccccc1)C(=O)NC1CCCCCC1 (configuration not stated),0,10µM*,0%,-14%,2,13%
OCCC1CN(Cc2nc(-c3ccc(F)cc3)cs2)CCN1CCc1ccccc1 (configuration not stated),2,?,-1%,-72%,-2,-14%
CCOC(=O)c1ccc(NC(=O)Cn2nnc(-c3ccc(C(F)(F)F)cc3)n2)cc1,0,-12%,0%,i,44*,5%
COCCn1c(SCC(=O)N2CCCCC2)nc2cccnc21,0,2%,0%,i,18,5%
CC(=O)OCP(C)(=O)COC(C)=O,0,7%,2%,i,4,14%
O=C(CCn1cccn1)N1CCCC(N2CCN(c3cccc(C(F)(F)F)c3)CC2)C1 (configuration not stated),0,-16%,-3%,-3%,34*,6%
COc1cccc(OCC(=O)Nc2cc(NC(=O)COc3cccc(OC)c3)cc(C(=O)O)c2)c1,0,7%,-6%,-18%,3,0%
O=C(Oc1cccc2cccnc12)c1cccc(-n2cnnn2)c1,0,0%,-3%,i,4,-5%
Cc1ccc2c(c1)c1c(n2CC(O)Cn2c(C)nc3ccccc32)/C(=N\O)CCC1 (configuration not stated),1,10µM*,-12%,i,4,?
Cc1cc(C)n2[nH]c(=O)c(N=Nc3ccccc3)c2n1,0,7%,-1%,i,0,?
Cc1sc(NC(=O)CCS(=O)(=O)c2ccccc2)c(C#N)c1C,0,22%,-2%,i,-6,-3%
CC1CCc2c(sc(NC(=O)Cn3nc(C(F)(F)F)c4c3CCCCC4)c2C#N)C1 (configuration not stated),0,1%,-2%,i,2,-16%
COc1cccc(NC(=O)CN(C)S(=O)(=O)c2ccc3c(c2)NC(=O)CS3)c1,0,-25%,0%,-29%,4,2%
CC1S/C(=N\N=C\c2cccc([N+](=O)[O-])c2)N(C(C)(C)C)C1=O (configuration not stated),1,3.5µM*,4%,i,8,0%
CC(CCc1ccccc1)NC(=O)CNc1cccc([N+](=O)[O-])c1 (configuration not stated),-1,10µM*,10%,-12%,5,-10%
COc1cc(NC(=O)c2ccccc2)c(OC)cc1NC(=O)CN1CCOCC1,0,25%,7%,-14%[57.5 µM],16,-15%
O=C(Nc1ccc(F)cc1F)Nc1csc2ccccc12,2,10µM*,-18%,-21%,1,3%
Nc1cccc(N2C(=O)c3cccc4c(N)ccc(c34)C2=O)c1,127*,10%,4%,-6%,13,158%
SMILES,TRHR ag,GLP1R inv ag,GLP1R ag,PTHR1 agonist,TRHR PAM,GLP1R cytotox
CCOc1ccc(NCc2nnc(SCc3ccc(Cl)cc3)n2-c2ccccc2)cc1,0,10µM*,-7%,-11%,-4,-10%
COc1ccccc1CCNC(=O)C(=O)NCCC1CCCCN1S(=O)(=O)c1ccccc1 (configuration not stated),0,?,19%,-13%,-6,1%
Cc1nn2c(CN(C(=O)CN3CCOCC3)c3ccccc3)nnc2c2ccccc12,1,5%,4%,i,2,2%
COc1cccc(N/C(SCc2ccccc2C)=C(/C#N)C(=O)NCc2cccs2)c1,3,7.1µM*,-5%,i,1,15%
N#CC1=C(N)c2ccccc2CC12CCCCC2,0,?,4%,i,0,11%
O=C(N/C(=C\c1ccccc1)C(=O)N1CCCCC1)c1ccc(Br)o1,-1,10µM*,-4%,-34%,-3,4%
CC(NC(=S)Nc1ccccc1Cl)C(c1ccccc1)N1CCOCC1 (configuration not stated),-2,?,2%,-13%,0,10µM*
Cc1c(C(=O)NNc2c(Cl)cccc2Cl)n(C)oc1=O,1,3.5µM*,-6%,i,-3,-19%
C/C=C(\C)C(=O)OC(C)(C)[C@H]1Cc2cc3ccc(=O)oc3cc2O1,-1,?,-5%,i,-11,10%
O=C(Cc1ccc([N+](=O)[O-])cc1)OCc1ccc([N+](=O)[O-])cc1,-1,0%,19%,-25%,-8,-5%
CC(C)C(NC(=O)C12CC3CC(CC(C3)C1)C2)C(=O)N/N=C/C1=C(N2CCOCC2)C(=C\c2ccc([N+](=O)[O-])cc2)/CC1 (configuration not stated),1,24%,3%,-39%,18,-5%
Cc1ccc2ccc(C(Nc3ccccc3)c3ccc(F)cc3)c(O)c2n1 (configuration not stated),.,?,.,i,.,-15%
Nc1ccc2nc3c(=O)n(C4CCCCC4)c(=O)[nH]c3nc2c1,128*,16%,8%,i,29,296%
CCC(=O)N1CCN(c2ccccc2NC(=O)COc2ccc(C(C)C)cc2)CC1,2,10µM*,15%,-9%,3,-9%
CN(C)S(=O)(=O)c1cccc(NC(=O)c2ccc(COc3ccccc3)cc2)c1,1,10µM*,9%,-45%,-8,-8%
CCN(CCCNC(=O)CCc1nc(-c2ccc(C)cc2)no1)c1cccc(C)c1,0,10µM*,4%,-19%,0,5%
